# Compounds with a hit are over-represented: about 12% of the library has one in this group of screens.
# PLK1 PBD inh – inhibitors of human PLK1 polo-box domain binding | actives 2.8% (n = 360,000) | Plk1 PBD binding of FITC phosphopeptide, fluorescence polarization | AID 720504 | Potency, µM, inactives show max response, negative = inhibition, usual class: inhibitors | P53350; also: potency is read from the fitted curve at half-maximal effect; series mostly up to about 57 µM; % is scaled to controls: 0 for no effect and ±100 for the full control effect; nearly all actives have a fitted effect of over 65% in size
# BAZ2B inh – inhibitors of human BAZ2B bromodomain | AID 504333 | Potency, µM (highest dose often 114 µM), for inactives: at the top dose activity change, negative = inhibition, most hits filed as inhibitors | AlphaScreen BAZ2B-H3K14Ac peptide displacement | actives 4.4% (n = 360,000); also: potency is read from the fitted curve at half-maximal effect; % is scaled to controls: 0 for no effect and ±100 for the full control effect; nearly all actives have a fitted effect of over 60% in size
#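 AlphaScreen displacement: compounds (up to 110uM) incubated 30 min at room temperature with a preformed 50 nM BAZ2B/50 nM biotinylated H3K14Ac peptide complex in PBS pH 7.4 with Tween-20. Donor and acceptor beads at 10 ug/mL final added, 20 min light-protected before reading.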
# JMJD2A Tudor inh – inhibitors of human JMJD2A Tudor domain | Potency, µM (titrated, usually from 114 µM), for inactives: at the highest dose activity change, negative = inhibition, actives largely listed as inhibitors | actives 4.4% (n = 390,000) | AlphaScreen JMJD2A-Tudor / H3K4me3 peptide binding; also: potency is read from the fitted curve at half-maximal effect; % is scaled to controls: 0 for no effect and ±100 for the full control effect; nearly all actives have a fitted effect of over 50% in size
# HP1b binding inh – blocks HP1-beta chromodomain binding to methylated histone tails | AlphaScreen HP1-beta / biotin-H3K9me3 peptide binding | actives 0.56% (n = 390,000) | Potency, µM (series often up to 114 µM), inactives show at the top dose activity change, negative = inhibition, usual class: inhibitors | AID 540317 | P83916; also: potency is read from the fitted curve at half-maximal effect; nearly all actives have a fitted effect of over 70% in size
#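 Compound inhibition of the preformed complex between 50 nM HP1-beta and 50 nM biotinylated H3K9me3 peptide was read by AlphaScreen. Buffer was PBS pH 7.4 with 0.01% Tween-20. Incubations ran 30 min at room temperature, with 10 ug/mL donor/acceptor beads.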
# PI5P4Ka inh – PI5P4K alpha (human) kinase inhibition; P48426; PI5P4Kalpha enzyme, ADP-Glo luminescence, 60 min; stronger effect = lower value; max response, %; actives 1.2% (n = 330,000); AID 652105; active = max response of -50% or lower; inconclusive = between -30% and -50%; inactive = -30% or higher; also: value at the top dose of about 77 µM; % is scaled to controls: 0 for no effect and ±100 for the full control effect
# Target sequence (P48426 whole entry, looked up): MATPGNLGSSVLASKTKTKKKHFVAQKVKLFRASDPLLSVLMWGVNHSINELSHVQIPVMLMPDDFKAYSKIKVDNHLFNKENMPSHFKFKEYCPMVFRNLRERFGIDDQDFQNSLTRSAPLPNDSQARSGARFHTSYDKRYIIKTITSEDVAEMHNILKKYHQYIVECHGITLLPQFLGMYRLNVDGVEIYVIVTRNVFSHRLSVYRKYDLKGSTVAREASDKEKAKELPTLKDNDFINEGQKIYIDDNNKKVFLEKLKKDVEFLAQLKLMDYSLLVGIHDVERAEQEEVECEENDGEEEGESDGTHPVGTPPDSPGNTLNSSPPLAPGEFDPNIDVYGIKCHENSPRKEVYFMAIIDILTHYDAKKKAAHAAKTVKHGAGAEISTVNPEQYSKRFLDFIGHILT
#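 ADP-Glo luminescence end-point after a 60 min room-temperature kinase reaction. PI5P4Kalpha and substrate in HEPES pH 7.4 buffer with EGTA, 0.1% CHAPS and 5% DMSO; ATP at 5 microM final.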
# G9a block – blocks human histone lysine methyltransferase G9a; Q96KQ7; G9a H3K9 monomethylation, AlphaScreen, 2 h; Potency, µM (titrated, usually from 102 µM), for the others: top-dose activity, negative = inhibition, most hits filed as inhibitors; actives 8.8% (n = 350,000); also: potency is read from the fitted curve at half-maximal effect; % is scaled to controls: 0 for no effect and ±100 for the full control effect; nearly all actives have a fitted effect of over 75% in size
# Target sequence (Q96KQ7 913-1193 limits assumed): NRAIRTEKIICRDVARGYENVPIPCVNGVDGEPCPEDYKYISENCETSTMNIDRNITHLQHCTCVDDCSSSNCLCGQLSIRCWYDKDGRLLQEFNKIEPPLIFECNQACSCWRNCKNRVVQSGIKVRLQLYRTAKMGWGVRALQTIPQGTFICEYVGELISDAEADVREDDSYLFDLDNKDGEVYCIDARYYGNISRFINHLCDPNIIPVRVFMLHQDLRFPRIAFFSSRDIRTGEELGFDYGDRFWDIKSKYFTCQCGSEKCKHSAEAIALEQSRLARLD
#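 Step 1: enzyme (final 20 nM) with compound, 15 min RT. Step 2: substrate peptide 500 nM and SAM 20 uM, 2 h RT. Step 3: anti-H3K9me1 antibody and AlphaScreen beads, 10 min, then plate read.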
# Starred values were filed as active, the others as inactive; ? = inconclusive; . = not tested or not shown; ! = a repeat was not active; [ ] = another dose, or the depositor's remark. Unless noted, calls follow the shape of the dose curve; as a rule, active = well fitted curve in the direction sought with a large enough effect; inconclusive = small, poorly fitted or top-dose-only effect, or another doubt; inactive = no such curve, though single readings can be large; an effect the other way counts as inactive or inconclusive.
SMILES,PLK1 PBD inh,BAZ2B inh,JMJD2A Tudor inh,HP1b binding inh,PI5P4Ka inh,G9a block
CCN(CCCNC(=O)CSc1cc(=O)n(CC)c2ccccc12)c1ccccc1,.,?,50µM*,?,.,?
N#Cc1ccc[n+](CC(=O)c2ccc(Cl)cc2)c1,-15%,-31%,-17%,36%,2,79µM*
Cc1ccc(C(=O)c2cn(Cc3ccccc3C)c3nc(C)ccc3c2=O)cc1,.,-3%,-14%,29%,.,-28%[59 µM]
COc1ccccc1NC(C)C(=O)N/N=C/c1ccccc1OCc1cccc(Br)c1 (centres undefined),0%,-37%,?,-6%,0,50µM*
Cc1cccc(OCC(=O)NC(=S)N2CCCc3ccccc32)c1,-15%,45µM*,50µM*,?,.,11µM*
COc1cccc(C(=O)Nc2ccc(-c3cn4cccnc4n3)cc2)c1OC,.,-18%,-19%,59%,.,16%[59 µM]
COc1ccccc1Nc1cc2ccccc2c(=O)[nH]1,.,.,79µM*,.,.,.
CCCC/C=C/[C@H](c1ccccc1)[C@H](CO)Cc1cnc2ccccc2c1,.,.,-6%,25%,.,.
Cc1ccc2[nH]c(=O)c(CN(C)C(=O)c3cccs3)cc2c1,30µM*,15%,-18%[11.4 µM],?,-10,3%
COc1ccc(NC(=S)NCCc2c[nH]c3ccccc23)c(OC)c1,2%,45µM*,-30%,7%,-2,50µM*
CCN(CC)C(=O)c1[nH]cnc1C(=O)N[C@H](C)c1ccccc1,4%,-32%,89µM*,21%,-2,-3%[0.501 µM]
O=C(Nc1cc(F)ccc1F)c1ccc(CN2CC(=O)N3CCCCC3C2=O)cc1 (centres undefined),.,-9%,-4%,9%,.,-14%[59 µM]
O=C(NCc1ccccc1)N1CCN(c2ccc(Cl)c(Cl)c2)CC1,-7%,9%,-11%,19%,0,17%[59 µM]
COc1ccc(CCN2CC(C(=O)N(C)CCc3cn[nH]c3)CCC2=O)cc1 (centres undefined),5%,6%,14%,48%,2,-11%[12.7 µM]
CC1(C)Cc2c(sc(NC(=O)C(=O)N3CCCC3)c2C#N)CO1,?,-33%,?,4%,-13,28µM*
COc1ccc(Nc2c(-c3ccc(Cl)cc3)nc3cnccn23)cc1OC,.,45µM*,56µM*,-37%,.,13µM*
COc1cc(C2C3=C(CCCC3=O)Nc3ccc4ncccc4c32)ccc1O (centres undefined),?,-3%,-11%,16%,4,-44%
COc1ccc(C(=S)N2CCN(C)CC2)cc1,27µM*,11%,2%,-8%,0,-7%[12.7 µM]
O=C1CN(C(=O)COC(=O)/C=C/c2ccc(OC(F)F)cc2)c2ccccc2N1,-8%,-11%,-4%[57.1 µM],10%,4,-8%[59 µM]
CCOC(=O)C1=CC[C@@H](c2ccccc2C(F)(F)F)N(S(=O)(=O)c2ccc(C)cc2)[C@H]1c1ccc(C#N)cc1,-12%,.,.,.,0,.
COc1cccc(CCNC(=O)c2cnc3sc(N4CCCC4)nn3c2=O)c1,.,-2%,-10%,19%,.,6%[59 µM]
Cc1nc2nc[nH]n2c(=O)c1CCC(=O)Nc1ccc(F)cc1,.,-5%,-6%,58%,.,5%[59 µM]
CCOc1ccc(C(=O)N2CCCN(C(=O)c3ccc(OCC)cc3)CC2)cc1,?,5%,-21%,10%,.,32µM*
CCN(CC)C(=O)c1ccc2c(=O)n(CCOC)c(=S)[nH]c2c1,0%,?,18µM*,39%,-11,45µM*
O=C1O[C@H]([C@@H](O)CO)C(O)=C1O,-10%,1%,-16%,47%,-10,13µM*!
SMILES,PLK1 PBD inh,BAZ2B inh,JMJD2A Tudor inh,HP1b binding inh,PI5P4Ka inh,G9a block
COc1ccc2c(CN3CCN(c4ccccc4F)CC3)cc(=O)oc2c1,-2%,.,.,.,-9,.
COC(=O)c1ccc(C2NC(=O)c3c(sc(C)c3C)N2)cc1 (centres undefined),27µM*,0%,-18%,11%,-15,5.6µM*
CCOC(=O)c1ccc(NC(=O)c2oc(=O)c3ccccc3c2-c2ccccc2)cc1,.,-4%,-27%,13%,.,1%[59 µM]
Cc1nn(-c2ccccc2)c2nc(C(Cl)(Cl)Cl)[nH]c(=O)c12,?,0%,-5%,9%,8,-35%
CCOC(=O)C(=O)C1=CN(Cc2ccccc2)C=C(C#N)C1,-1%,6%,-6%,22%,-1,?
COCCCNC(=S)Nc1ccc(C)cc1[N+](=O)[O-],-12%,-12%,-15%,-19%,2,?
Cc1cccc(Nc2nc(N)nc(CN3CCN(c4ccccc4F)CC3)n2)c1,-8%,.,45µM*,-17%,.,.
Cc1ccc(C)c(NC(=O)c2nc(S(=O)(=O)Cc3ccc(F)cc3)ncc2Cl)c1,.,1%,9%,55%,.,-3%[59 µM]
C/C=C(\C)C(=O)OC1CC(C)(C)C[C@H]2C3=CC[C@@H]4[C@@]5(C)CCC(O[C@@H]6O[C@@H](C(=O)O)[C@@H](O)C(O[C@@H]7OC[C@H](O)[C@@H](O)[C@@H]7O[C@@H]7OC(CO)C(O)[C@@H](O)[C@@H]7O)C6O[C@@H]6OC(CO)C(O)C(O)C6O)[C@@](C)(CO)[C@@H]5CC[C@]4(C)[C@]3(C)CC(O)[C@@]12CO (some centres undefined),-27%,.,79µM*,11%,?,.
O=C1c2[nH]nc(-c3ccccc3O)c2C(c2cccc(Cl)c2)N1Cc1ccco1 (centres undefined),-3%,?,?,-25%,.,2%[12.7 µM]
COc1ccc(CCNc2ncnc3c2c(C)c(C)n3CCO)cc1OC,27µM*,-32%,?,14%,4,-9%
Fc1ccccc1-c1csc(=Nc2cccnc2)n1CC1CCCO1 (centres undefined),-19%,?,?,-16%,5,-46%[59 µM]
C[n+]1ccccc1/C=C1\Sc2ccccc2N1CCO,10%,?,?,33%,-10,50µM*
O=c1sc(Nc2ccccc2)nc2ccccc12,-5%,-13%,3%,44%,-7,-28%
N#Cc1cccc(NC(=O)Cn2c3[n+](c4ccc(C(F)(F)F)cc42)CCCCC3)c1,-7%,2%,-15%,1%,-1,8.9µM*
Cc1sc2ncn(CC(=O)N3CCN(c4ccccc4F)CC3)c(=O)c2c1S(=O)(=O)N1CCN(c2ncccn2)CC1,.,-1%,-6%,44%,.,7%[59 µM]
Cc1ccc(-n2c(C(C)n3nc(C)c([N+](=O)[O-])c3C)n[nH]c2=S)cc1 (centres undefined),-8%,10%,13µM*,-79%,.,4µM*
Cc1[nH]c2ccccc2c1C(c1ccncc1)N1CCN(c2ccccn2)CC1 (centres undefined),-24%,?,-35%,?,-9,22µM*
CCc1ccc(NC(=O)C2CCCN2S(=O)(=O)c2ccc3c(c2)CCCC(=O)N3)cc1 (centres undefined),.,1%,3%,22%,.,-2%[59 µM]
COc1ccc(CNC(=O)/C=C/C(=O)O)cc1OC,-8%,33%,-8%[57.1 µM],70%,5,17%[59 µM]
COc1ccc(-n2c(NN)nc3sc4c(c3c2=O)CCCC4)cc1,-6%,-3%,-33%,21%,8,50µM*
COc1ccc(S(=O)(=O)N2CCC(C(=O)Nc3ccccc3N3CCCC3)CC2)cc1OC,-2%,-36%,-22%,11%,7,45µM*
CN(C)c1ccc(C(CNS(=O)(=O)c2ccc3ccccc3c2)N2CCOCC2)cc1 (centres undefined),-8%,50µM*,?,?,-2,14%[0.501 µM]
C/C(N)=C(/C#N)C(=O)CSc1nc2ccc(C)cc2[nH]1,-18%,-36%,-30%,6%,.,16µM*
O=S(=O)(c1ccc(OC(F)(F)F)cc1)N1CCN(c2nc(-c3ccccc3)nc3ccccc23)CC1,.,.,-8%,30%,.,.
CCSc1nc(-c2ccccc2)c(C#N)c(=O)[nH]1,-5%,-5%,-17%,16%,.,-33%[59 µM]
